RecA splice inh: Mtb RecA intein splicing inhibitors, primary screen, biochemical, fluorescence, HTS | inhibition, % (no concentration beside the values) | Protein RecA (Mycobacterium tuberculosis (strain ATCC 25618 / H37Rv)), P9WHJ3 | cell-free RecA intein splicing | 290,000 tested, 0.75% active; in the data active = inhibition above about 30%;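 note: 0% = vehicle wells and 100% = reference inhibitor control wells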
SARS 3CLpro inh: SARS-CoV 3CLpro protease inhibitors, primary screen, biochemical, quenched FRET; Replicase polyprotein 1ab (Severe acute respiratory syndrome coronavirus), P0C6X7; recombinant SARS-CoV 3CLpro, quenched FRET peptide cleavage; inhibition, % at 6 µM; 290,000 tested, 0.14% active; in the data active = inhibition above about 12%
DUSP3 inh: VHR1 phosphatase inhibitors, primary screen, biochemical, absorbance, uHTS | Dual specificity protein phosphatase 3 (Homo sapiens), P51452 | recombinant VHR phosphatase, pNPP absorbance | inhibition, % at 13.3 µM | 290,000 tested, 0.52% active; in the data active = inhibition above about 50%
CCHF vOTU inh-1: CCHFV vOTU protease inhibitors, primary screen, biochemical, Pep-AMC substrate, fluorescence; inhibition, % at 11.5 µM; 370,000 tested, 0.55% active; note: 0% = vehicle wells with enzyme and 100% = no enzyme wells
CCHF vOTU inh-2: CCHFV vOTU protease inhibitors, confirmation, biochemical, Pep-AMC substrate, fluorescence. AID 686976, 2013. inhibition, % at 11.5 µM. Recombinant CCHFV vOTU. shares compounds with CCHF vOTU inh-1. 1,900 tested, 17% active
Active calls of the source: *; nt = no result given. Most compounds without a hit are left out; they make up all but 1.5% or so of the library. Cut-off read from the data, not from the text of the source, unless noted: active = inhibition above about 30%; inactive = the rest.

SMILES	RecA splice inh	SARS 3CLpro inh	DUSP3 inh	CCHF vOTU inh-1	CCHF vOTU inh-2
Nc1ccc(N(CCO)CCO)cc1	63.1*	3.7	20.9	57.4*	26.8
CCN1CCN(C2=C(NS(=O)(=O)c3ccccc3)C(=O)c3ccccc3C2=O)CC1	3.6	3.1	20.9	46.1*	14.5
CC12CC(c3ccccc3O1)C(/C(N)=N/NC(=O)c1ccc(F)cc1)C(=O)N2 (stereo not given)	-1.7	-1.7	-8.2	9.0	nt
O=C(c1ccc(C(F)(F)F)cc1)N1CCC(=O)N(C(CO)Cc2ccccc2)CC1 (stereo not given)	11.8	nt	nt	-3.4	nt
O=S1(=O)CCOC(CO)CN1Cc1ccc(Cl)c(Cl)c1 (stereo not given)	nt	nt	nt	6.6	nt
C/C(=N\NC(=O)Cc1cc(=O)[nH][nH]1)c1ccc([N+](=O)[O-])cc1	nt	nt	nt	7.9	nt
CCc1ccc(CN(C)C(=O)c2cc(COc3cc(C)c(Cl)c(C)c3)on2)nc1	-5.5	5.3	-6.0	30.1*	-5.6
Cc1cccc(CNC(=S)OC2CCC23CCC(c2ccccc2)CC3)c1 (stereo not given)	nt	nt	nt	9.7	nt
O=C(CCn1c(=S)oc2ccccc21)NC1CCCCCCC1	1.4	0.9	-15.7	32.1*	-13.4
O=C(NCc1ccc(Cl)nc1)c1ccc2nc([C@@H]3O[C@H](CO)[C@H](O)[C@H](O)[C@H]3O)[nH]c2c1	nt	nt	nt	2.1	nt
CCOC(=O)N1CCN(C2=C(NS(=O)(=O)c3ccc(Br)cc3)C(=O)c3ccccc3C2=O)CC1	nt	nt	nt	12.7	nt
CCCCc1c(-c2ccccc2OC)ncn1Cc1ccc(F)cc1F	nt	nt	nt	33.3*	0.3
COC(=O)COc1ccc(S(=O)(=O)NC2CCCCCC2)cc1	1.5	-0.1	14.5	54.6*	-17.3
COc1ccc(C)cc1-n1cnc2sc(C)c(C)c2c1=O	nt	nt	nt	30.1*	-22.2
Cc1ccc(CS(=O)(=O)CCC(=O)NCCN2CCCCC2C)cc1 (stereo not given)	-1.9	0.2	2.7	2.0	nt
CCOc1ccc(-n2c(SCC(=O)Nc3ccccc3-c3ccccc3)nnc2-c2cccs2)cc1	nt	nt	nt	4.3	nt
CCN(CC)S(=O)(=O)c1ccc(=O)n(CC(=O)N2CCCc3cc(C)ccc32)c1	nt	nt	nt	-3.0	nt
COc1ccccc1NC(=O)c1ccc(Cl)c(S(=O)(=O)N2CCCCC2)c1	4.4	-0.7	20.2	10.8	nt
Cc1ccc(C)c(OCC(=O)Nc2ccncc2)c1	nt	-4.5	13.9	-13.7	nt
CCOC(=O)C1(C)CCCCCN1C(=O)c1ccc(OC)c(C(F)(F)F)c1 (stereo not given)	nt	nt	nt	34.5*	-8.6
COc1ccc(OC)c(S(=O)(=O)N2CCC(C(=O)N3CCN(C4CCCCC4)CC3)CC2)c1	nt	nt	nt	-7.5	nt
Cc1ccc(S(=O)(=O)NCCOc2cc(C)ccc2C)cc1	5.0	1.0	-5.4	30.3*	-8.5
CCCCCCc1nc(C(N)=O)c2[nH]c(=O)n(-c3ccc(OC)cc3OC)c2n1	0.5	4.4	-3.0	29.9*	1.5
N#Cc1ccc(Cn2ccc3ccc(-c4ccc5ccn(C(=O)C6CC6)c5c4)cc32)cc1	nt	nt	nt	0.3	nt
CC(=O)Nc1ccc(Nc2nc3ccccc3nc2NS(=O)(=O)c2ccc(Cl)c([N+](=O)[O-])c2)cc1	nt	nt	nt	31.7*	15.0
SMILES	RecA splice inh	SARS 3CLpro inh	DUSP3 inh	CCHF vOTU inh-1	CCHF vOTU inh-2
COc1ccc(C(C)=O)c2c(O)cccc12	-5.4	-0.1	0.3	30.6*	-17.2
CCc1nc2ccc(C(=O)NCCc3ccccn3)cn2c1N(C)Cc1ccc(N(C)C)cc1	nt	nt	nt	4.4	nt
O=C(OCC(=O)N1CCc2ccccc21)c1ccc([N+](=O)[O-])o1	nt	nt	nt	40.3*	-5.7
CN(C1=C(NC(=O)c2ccc(Cl)cc2)C(=O)c2ccccc2C1=O)c1ccccc1	43.0*	1.9	-21.1	44.7*	14.2
COc1cc2[nH]c(C)c(-c3ccccc3)c(=O)c2cc1Cl	nt	nt	nt	-1.0	nt
Oc1ccc2ccccc2c1-c1sc(Nc2ccccc2)n[n+]1-c1ccc(F)cc1	1.4	6.2	1.1	10.7	nt
Cc1ccc([C@@H]2CC=C(C(=O)O)[C@H](c3ccc(C(C)(C)C)cc3)N2S(=O)(=O)c2ccc(C)cc2)cc1	nt	nt	nt	41.5*	19.4
O=c1nc2n(c3ccc(Br)cc13)CCS2	1.8	-5.3	-13.9	-1.0	nt
COc1cc(CCc2ccccc2)c(C(=O)O)c(O)c1CC=C(C)C	nt	nt	nt	29.2	nt
c1coc(-c2cnc3ccccc3n2)c1	nt	nt	nt	-117.4	nt
CNCc1ccccc1Sc1cc(O)ccc1O	nt	0.5	-7.8	29.7*	3.6
CN(C(=O)c1ccc(NC(=O)Cc2cccc(NC(=O)C3CCN(C(=O)C4CCCCC4)CC3)c2)cc1)C1CC1	nt	nt	nt	34.5*	-21.3
COC(=O)C1=C(C)N(C)C(=NCc2ccccc2C(F)(F)F)NC1CCc1ccccc1 (stereo not given)	nt	nt	nt	2.3	nt
COc1ccccc1NC(=O)c1cnc(SCC(=O)NCCc2ccccc2)n(C)c1=O	0.1	nt	nt	-4.5	nt
O=c1cc(-c2ccc(O)cc2)oc2c(-c3c(O)cc(O)c4c(=O)cc(-c5ccc(O)cc5)oc34)c(O)cc(O)c12	nt	nt	nt	20.0	nt
CCOc1cccc(CNc2ccc(O)cc2)c1OCc1ccc(Cl)cc1Cl	17.5	2.8	3.6	49.3*	6.7
Cc1nn(-c2ccc(F)cc2)c(C)c1NS(=O)(=O)c1ccc(Cl)cc1	10.5	-2.4	-21.5	30.2*	-8.9
Fc1ccc(Nc2cncc(-c3ccsc3)c2)cc1Cl	nt	nt	nt	93.6*	13.5
COc1ccc(OC)c2c1cc(C(=O)N[C@H](C(=O)N1CCC(C(=O)O)CC1)C(C)C)n2C	8.2	-4.6	13.3	35.7*	20.0
CCOc1ccc(C(=O)C(C)OC(=O)C2CCN(c3ccc(C(F)(F)F)cn3)CC2)cc1 (stereo not given)	7.1	nt	nt	35.1*	9.9
CC(C)NC(=O)Cn1c(SCC(=O)N2CCCc3ccccc32)nc2ccccc21	0.5	7.0	7.0	-6.9	nt
CCOCCOc1cc(NCc2ccccc2)c2ncn(C(C)C)c2c1	nt	nt	nt	29.7*	4.1
COc1ccc(C(=O)CNC2=NCCC2)cc1	-1.6	-4.0	1.7	3.1	nt
COc1ccc(C(=O)NN/C=C/C(=O)c2ccc(Br)cc2)cc1	nt	nt	nt	13.2	nt
O=C1OC(c2cccs2)=N/C1=C\c1ccc(-c2ccccc2Cl)o1	2.6	-6.6	-18.3	31.9*	0.0
C/C(=C\C(=O)c1cccnc1)Nc1ccc(O)cc1	-11.2	0.8	30.3	95.2*	-0.7
O=C(NCc1cccs1)C(=O)NCC(c1ccco1)N1CCN(c2ccccc2)CC1 (stereo not given)	0.8	0.2	1.7	30.5*	-4.6

Source: PubChem (several laboratories)
